Compounds with a hit are over-represented: about 2.4% of the library has one in this group of screens.
Platelet DG rel – modulates dense granule release in human platelets; human platelet-rich plasma, SFLLRN dense granule ATP release, luminescence; AID 1663; inhibition, %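 (compounds screened at 7.5 µM in platelet-rich plasma)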; actives 0.22% (n = 300,000);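 active = mean replicate score, as percent of positive control, at or above 50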
SENP8 block-1 – SENP8 (human) protease inhibition; recombinant SENP8, Nedd8 substrate fluorescence; inhibition, % at 20 µM; actives 0.64% (n = 360,000); AID 602440; in the data active = inhibition mostly above about 40%, no sharp cut-off; inactive = mostly below about 27%
Target sequence (Q96LD8 whole entry, looked up): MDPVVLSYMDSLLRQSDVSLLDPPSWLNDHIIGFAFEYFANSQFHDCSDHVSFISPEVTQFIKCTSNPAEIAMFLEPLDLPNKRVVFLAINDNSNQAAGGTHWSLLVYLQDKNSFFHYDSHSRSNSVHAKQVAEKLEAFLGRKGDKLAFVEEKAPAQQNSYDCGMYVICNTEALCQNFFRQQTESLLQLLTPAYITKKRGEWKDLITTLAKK
SENP7 block – inhibitors of human SENP7 protease. Q9BQF6. recombinant SENP7, Z-RLRGG-aminoluciferin luminescence, 40 min. inhibition, % at 5 µM. actives 1.5% (n = 330,000). AID 434973;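 active = inhibition above about 50% at the single test dose, limit read from the data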
SENP8 block-2 – blocks the human protease SENP8 | Q96LD8 | purified SENP8, Z-RLRGG-aminoluciferin cleavage, luminescence | inhibition, % at 10 µM | actives 1.2% (n = 330,000) | AID 2540; in the data active = inhibition above about 50%
SENP6 inh – inhibitors of human SENP6 protease. actives 1.8% (n = 330,000). inhibition, % at 10 µM. Recombinant SENP6 catalytic domain, aminoluciferin luminescence. AID 2599;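 active = inhibition above about 50% at the single tested dose, limit read from the data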
SENP8 inh conf – confirmation of human SENP8 protease inhibitors; shares compounds with SENP8 block-1; purified SENP8, Nedd8-AMC/pro-Nedd8 cleavage fluorescence, 30 min; inhibition, % at 25 µM; actives 15% (n = 1,400); AID 624319; in the data active = inhibition mostly above about 39%, no sharp cut-off; inactive = mostly below about 34%
Numbers stand for hits.

Results for COc1ccc(N2C(=O)CC(Nc3cccc([N+](=O)[O-])c3)C2=O)cc1 (configuration not stated) ?
Platelet DG rel: inactive; SENP8 block-1: 47.0; SENP7 block: inactive; SENP8 block-2: inactive; SENP6 inh: inactive; SENP8 inh conf: inactive

What do the screens show for `CN1CCC(N2CCN(C3CN(Cc4ccccc4)S(=O)(=O)C3)CC2)CC1` (configuration not stated)?
SENP8 block-1: inactive

What do the screens show for `O=C1CCC2(CC1)NC(=O)N(c1ccccc1)N2`?
Platelet DG rel: inactive; SENP8 block-1: 36.7; SENP7 block: inactive; SENP8 block-2: inactive; SENP6 inh: inactive; SENP8 inh conf: inactive

How did COc1cc(O)c2c(c1)OC(c1ccc(O)cc1)CC2=O (configuration not stated) do in these assays?
Platelet DG rel: inactive; SENP8 block-1: 73.8; SENP7 block: inactive; SENP8 block-2: inactive; SENP6 inh: inactive; SENP8 inh conf: inactive

Results for O=C(NCCCC1CCCC1)C1CCC(=O)N(Cc2ccc(Cl)cc2)C1 (configuration not stated) ?
Platelet DG rel: inactive; SENP8 block-1: inactive; SENP7 block: inactive; SENP8 block-2: inactive; SENP6 inh: inactive

What do the screens show for `O=C(NC1C(=O)NNC1c1ccccc1)c1ccc(F)cc1` (configuration not stated)?
Platelet DG rel: inactive; SENP8 block-1: inactive; SENP7 block: inactive; SENP8 block-2: inactive; SENP6 inh: inactive

Results for Cc1cc(C)cc(NC(=O)CN(C)S(=O)(=O)c2cnc[nH]2)c1 ?
Platelet DG rel: inactive; SENP8 block-1: 42; SENP7 block: inactive; SENP8 block-2: inactive; SENP6 inh: inactive; SENP8 inh conf: inactive

How did O=C(O)c1cccc(N2C(=O)c3ccc4c5c(ccc(c35)C2=O)C(=O)N(c2cccc(C(=O)O)c2)C4=O)c1 do in these assays?
Platelet DG rel: inactive; SENP8 block-1: 50; SENP7 block: inactive; SENP8 block-2: inactive; SENP6 inh: inactive; SENP8 inh conf: 50

Results for NC(=O)CSc1cn(Cc2ccccc2)c2ccccc12 ?
Platelet DG rel: inactive; SENP8 block-1: inactive; SENP7 block: inactive; SENP8 block-2: inactive; SENP6 inh: inactive

How did COc1ccc(N2Nc3n[nH]c(N)c3N2)cc1 do in these assays?
Platelet DG rel: inactive; SENP8 block-1: 51; SENP7 block: inactive; SENP8 block-2: inactive; SENP6 inh: inactive; SENP8 inh conf: inactive

Results for CC(=O)c1cccc(NC(=O)N2C3CCC2CC(NC(=O)C2CC2)C3)c1 (configuration not stated) ?
Platelet DG rel: inactive; SENP8 block-1: inactive; SENP7 block: inactive; SENP8 block-2: inactive; SENP6 inh: inactive

How did Cc1ccc(NC(=O)CSc2nc3[nH]ncc3c(=O)[nH]2)cc1Cl do in these assays?
Platelet DG rel: inactive; SENP8 block-1: inactive; SENP7 block: inactive; SENP8 block-2: inactive; SENP6 inh: inactive

How did CC(c1c(O)c2ccccc2[nH]c1=O)C1(C)CCC(O)C(C)(C)O1 (configuration not stated) do in these assays?
Platelet DG rel: inactive; SENP8 block-1: 44; SENP7 block: inactive; SENP8 block-2: inactive; SENP6 inh: inactive; SENP8 inh conf: inactive

Results for NS(=O)(=O)c1ccc(S(=O)(=O)N2CCN(C3CCCC3)CC2)cc1 ?
Platelet DG rel: inactive; SENP8 block-1: inactive; SENP7 block: inactive; SENP8 block-2: inactive; SENP6 inh: inactive

What do the screens show for `CC(=O)c1cccc(NC(=O)COC(=O)c2ccc3c(c2)OCCO3)c1`?
Platelet DG rel: inactive; SENP8 block-1: 42; SENP7 block: inactive; SENP8 block-2: inactive; SENP6 inh: inactive; SENP8 inh conf: inactive

What do the screens show for `CCOC(=O)c1c(C)nc2c(c1-c1cc(OC)ccc1OC)C(=O)CC(C)(C)C2`?
Platelet DG rel: inactive; SENP8 block-1: 44; SENP7 block: inactive; SENP8 block-2: inactive; SENP6 inh: inactive; SENP8 inh conf: inactive

How did COCOc1cc(O)c(C(=O)/C=C/c2ccccc2)c(OCOC)c1 do in these assays?
Platelet DG rel: inactive; SENP8 block-1: 51; SENP7 block: inactive; SENP8 block-2: inactive; SENP6 inh: inactive; SENP8 inh conf: inactive

How did Cc1ccc(-c2csc(NC(=O)c3cccc([N+](=O)[O-])c3)n2)cc1 do in these assays?
Platelet DG rel: inactive; SENP8 block-1: 48.3; SENP7 block: inactive; SENP8 block-2: inactive; SENP6 inh: inactive; SENP8 inh conf: inactive
